# Results reported in PubChem BioAssay AID602410 (Johns Hopkins Ion Channel Center, 2012).
# The campaign covered roughly 340,000 compounds. About 2,800 (0.82%) were called active.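 How the source made its calls: active means B-score under library mean minus 4 SD, starting fluorescence ratio at most library mean plus 5 SD; inactive means the rest.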 Only a selection was taken, and actives are over-represented in it overall.
# Target: Potassium channel subfamily K member 3 (Homo sapiens) (UniProt O14649)
# Test: blockers of TASK1 two-pore potassium channel – CHO cells, FluxOR thallium flux, B-score, primary screen (AID 602410);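 on B-score: more negative B-score means stronger inhibition of thallium flux through KCNK3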
# Details: CHO-KCNK3 thallium flux, FluxOR fluorescence, at 10 µM; active compounds read low
# Potassium channel subfamily K member 3 (Homo sapiens), sequence (O14649 whole entry, looked up): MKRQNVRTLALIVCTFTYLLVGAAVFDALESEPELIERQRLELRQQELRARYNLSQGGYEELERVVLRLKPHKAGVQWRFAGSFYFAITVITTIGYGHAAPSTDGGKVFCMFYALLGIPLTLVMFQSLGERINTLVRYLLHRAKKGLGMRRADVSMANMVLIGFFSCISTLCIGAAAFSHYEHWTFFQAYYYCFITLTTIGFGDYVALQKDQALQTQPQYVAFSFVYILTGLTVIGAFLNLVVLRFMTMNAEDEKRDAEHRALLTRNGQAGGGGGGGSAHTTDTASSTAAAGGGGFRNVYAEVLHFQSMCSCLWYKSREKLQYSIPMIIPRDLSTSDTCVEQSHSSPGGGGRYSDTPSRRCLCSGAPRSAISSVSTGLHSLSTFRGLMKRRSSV
row,SMILES,B-score
1,O=C(NCc1ccccc1)C1=C[C@@H](c2ccc(C(F)(F)F)cc2)C[C@@H](OCc2ccc(CO)cc2)O1,inactive
2,O=C(NC(=S)N1CCN(Cc2ccccc2)CC1)c1ccccc1,inactive
3,c1ccc(-c2cc(N3CCCCC3)c3ccccc3n2)cc1,inactive
4,FC(F)(F)c1cccc(N/N=C/c2ccccc2)c1,inactive
5,CC1CCCN(CC(=O)Nc2cc(Cl)ccc2Oc2ccccc2)C1 (stereo not drawn),-11.4 (active)
6,COc1cccc(-c2nn(C)c3sc(C(=O)N4CCN(c5ccccc5)CC4)cc23)c1,inactive
7,COc1cc(C(=O)NCC(=O)NCCSc2ccc(Br)cc2)cc(OC)c1OC,inactive
8,COc1ccc(-c2nc(CCNC(=O)c3ccc(Br)o3)cs2)cc1,-10.2 (active)
9,COc1ccccc1N1CCN(c2ccc([N+](=O)[O-])nc2)CC1,inactive
10,O=C(Cc1ccc(S(=O)(=O)N2CCOCC2)s1)NCCC(c1ccccc1)c1ccccc1,inactive
11,O=C(CNCCC1=CCCCC1)Nc1ccccc1N1CCCCCC1,-12.6 (active)
12,CC[C@]1(C(=O)OC)[C@H]2C(=O)N(Cc3ccccc3)C(=O)[C@H]2[C@H]2CN=C(SCc3ccc(C#N)cc3)N21,inactive
13,O=C(NCCc1c[nH]c2ccccc12)c1cccc(Br)c1,-11.8 (active)
14,COC(=O)c1ccc(C)c(NC(=O)C2CC(=O)N(C3CCCC(C)C3C)C2)c1 (stereo not drawn),inactive
15,CCc1nnc(NC(=O)c2cccc(S(=O)(=O)N(C)c3ccc(OC)cc3)c2)s1,inactive
16,O=C(NN=C1CCC(=NNC(=O)c2cccnc2)CC1)c1cccnc1,inactive
17,CC(c1ccccn1)N(CCN(C)C)C(=S)Nc1ccccc1F (stereo not drawn),inactive
18,CCCNC(=O)c1ccc(N2CCC3(CC2)CC(c2cccc(Br)c2)=NO3)c(NC(=O)c2ccco2)c1,inactive
19,CC(C)c1cc(C(=O)N/N=C/c2ccoc2)c(O)c(C(C)C)c1,-10.5 (active)
20,COc1ccccc1OCc1nnc(SCC(N)=O)n1-c1ccccc1,inactive
21,Cc1cccc2cc3c(N)c(C(=O)N4CCCc5ccccc54)sc3nc12,inactive
22,O=C(Cc1ccc(S(=O)(=O)N2CCOCC2)s1)Nc1ccc(Br)c(C(F)(F)F)c1,-9.72 (active)
23,Cc1ccc(O)c(CCc2ccccc2)n1,inactive
24,Cc1nc(N2CCC(C)CC2)c2c(C)c(C(=O)Nc3cc(F)ccc3C)sc2n1,inactive
25,CCc1cccc(NC(=O)C2CCCN(S(=O)(=O)c3ccc4[nH]c(=O)ccc4c3)C2)c1 (stereo not drawn),inactive
26,Cc1ccc(CN(CC(=O)NCC2CCCO2)S(=O)(=O)c2ccc(C)cc2)cc1 (stereo not drawn),inactive
27,CC(=O)c1c(Nc2ccccc2)sc(C(=O)c2ccccc2)c1C,inactive

row,SMILES,B-score
1,COC(=O)CCC(=O)N1CCCC(CO)(Cc2ccccc2)C1 (stereo not drawn),inactive
2,Cc1nc2cccnc2nc1C,inactive
3,O=C(O)C(CCc1ccccn1)c1ccccc1 (stereo not drawn),inactive
4,CCc1cc(C(c2ccccc2OC)N2CCOCC2)c(NC(=O)c2ccccc2)s1 (stereo not drawn),-8.97 (active)
5,O=C(NCCN1CCOCC1)Nc1cccc(Cl)c1,inactive
6,CCn1c(CSc2nncn2-c2ccc(OC)cc2)nc2cc(S(=O)(=O)N(C)C)ccc21,inactive
7,O=C(COC(=O)Cn1[nH]c(=O)c2ccccc2c1=O)Nc1ncc(Cl)cc1Cl,inactive
8,CCOc1ccc(C2c3[nH]c4ccccc4c3CCN2Cc2cccn2-c2ncccn2)cc1 (stereo not drawn),-8.75 (active)
9,COC(=O)c1nc(NC(=O)c2ccc(C(C)(C)C)cc2)n[nH]1,inactive
10,O=C(Cc1ccc(S(=O)(=O)N2CCOCC2)s1)NCCOc1ccccc1F,inactive
11,O=C(Nc1ccccc1N1CCOCC1)c1ccncc1,inactive
12,COc1ccc(Cl)cc1NC(=O)CN(C)C(=O)c1cc(-c2cccs2)nn1-c1ccccc1,inactive
13,CC(=O)c1cccc(NC(=O)CN2C(=O)c3cccnc3Oc3ccc(Cl)cc32)c1,inactive
14,O=C(NCCCN1CCOCC1)c1ccc2c(c1)N(Cc1cccc(F)c1)C(=O)c1ccccc1S2,inactive
15,COC(=O)c1ccc2c(=O)n(CCN3CCOCC3)c(SCC(=O)Nc3cccc(OC)c3)nc2c1,inactive
16,CC(C)c1ccc(OCC(O)Cn2cnc3ccccc32)cc1 (stereo not drawn),inactive
17,COC(=O)c1c(NC(=O)c2ccccc2F)sc2c1C(C(=O)OC)CC2 (stereo not drawn),inactive
18,CCC(C)(C)n1nnnc1C(c1cccs1)N1CCN(c2nc3ccccc3s2)CC1 (stereo not drawn),-9.57 (active)
19,CCn1nnnc1SCC(=O)c1ccc(C)cc1C,inactive
20,CCOC(=O)C1CCCN(C(=O)C2CCN(S(=O)(=O)c3ccc(Cl)c(C(F)(F)F)c3)CC2)C1 (stereo not drawn),inactive
21,COc1ccc([N+](=O)[O-])cc1-c1nc2ccccc2nc1-c1ccccc1,-12 (active)
22,Cc1cc(C=O)c(C)n1-c1ccc(NC2CCCCC2)c([N+](=O)[O-])c1,-13.4 (active)
23,CC1CC(C)CN(C(=O)CSc2ccsc2[N+](=O)[O-])C1 (stereo not drawn),inactive
24,O=C(COC(=O)/C=C/c1ccc(S(=O)(=O)N2CCCCCC2)cc1)NCc1ccccc1Cl,inactive
25,COc1ccc(Nc2ncnc3sc(C)cc23)cc1,inactive
26,CCOC(=O)Cc1csc(NC(=O)CSc2nnc(-c3cccnc3)n2Cc2ccco2)n1,inactive
